The panel holds about 79,000 compounds, 15% with a hit somewhere; the sample as a whole holds those more often. A number with no mark means an inactive call. Activity calls are given as the source filed them. Rule as the data show it: active = growth inhibition above about 70%; inactive = the rest.
Experiments:
[1] = NCI Yeast Anticancer Drug Screen. Data for the rad52 strain (AID 147);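 also: 0% = growth of vehicle-treated control cultures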; details: S. cerevisiae rad52 mutant growth inhibition, active compounds read high
Outline: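 Here a repair-compromised yeast strain receives each compound; its growth is then quantified and normalised to vehicle-only controls.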

[2] = NCI Yeast Anticancer Drug Screen. Data for the wt1 strain (AID 149);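 also: 0% = growth of vehicle-treated wt1 cultures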; details: S. cerevisiae wt1 strain (SPY 50644) growth inhibition, active compounds read high
Outline: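 Each compound is tested on wt1 yeast and the loss of growth versus vehicle gives the inhibition value.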

[3] = NCI Yeast Anticancer Drug Screen. Data for the rad50EPP+ strain (AID 151);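 also: 0% = growth of vehicle-treated control cultures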; details: S. cerevisiae rad50 mutant strain, active compounds read high
Outline: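 Read-out is yeast growth inhibition relative to vehicle; cells used were the rad50EPP+ strain.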

[4] = NCI Yeast Anticancer Drug Screen. Data for the mgt1 strain (AID 153); details: S. cerevisiae mgt1 mutant growth inhibition, active compounds read high
Outline: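 Measured: inhibition of mgt1 yeast growth by compound, normalized to vehicle-treated cultures.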

[5] = NCI Yeast Anticancer Drug Screen. Data for the rad50 strain (AID 155);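 also: 0% = growth of vehicle-only cultures of the same strain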; details: S. cerevisiae rad50 strain growth inhibition, active compounds read high
Outline: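 Vehicle-treated cultures provide the reference for the growth inhibition reported for compound-exposed, repair-deficient yeast.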

[6] = NCI Yeast Anticancer Drug Screen. Data for the mec2-1 strain (AID 157); details: S. cerevisiae mec2-1 strain, active compounds read high
Outline: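 Using mec2-1 yeast: add compound, measure growth, express inhibition versus vehicle-treated cultures.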

[7] = NCI Yeast Anticancer Drug Screen. Data for the rad14 strain (AID 159);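 also: 0% = growth of vehicle-treated control cultures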; details: S. cerevisiae rad14 strain growth inhibition, active compounds read high
Outline: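 Inhibition of growth is reported for a repair-deficient yeast mutant following compound treatment, calculated relative to cultures that received vehicle.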

[8] = NCI Yeast Anticancer Drug Screen. Data for the sgs1 mgt1 strain (AID 161);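 also: 0% = growth of cultures given vehicle only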; details: S. cerevisiae sgs1 mgt1 strain, active compounds read high
Outline: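 Yeast cells carrying a defined DNA-repair defect were exposed to test compounds. Growth inhibition was measured relative to vehicle-treated controls.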

[9] = NCI Yeast Anticancer Drug Screen. Data for the CLN2oe strain (AID 163);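 also: 0% = growth of vehicle-only control cultures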; details: S. cerevisiae CLN2oe strain, active compounds read high
Outline: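 Whole-cell yeast growth assay. A strain engineered for altered cell-cycle control received compound, and inhibition relative to vehicle-treated cultures was recorded.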

[10] = NCI Yeast Anticancer Drug Screen. Data for the cln2 rad14 strain (AID 165);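 also: 0% = growth equal to vehicle treated cultures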; details: S. cerevisiae cln2 rad14 strain, active compounds read high
Outline: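 Yeast strain cln2 rad14, bearing defects in cell cycle control and DNA repair, serves as the test system; values reflect growth inhibition compared with vehicle.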

[11] = NCI Yeast Anticancer Drug Screen. Data for the bub3 strain (AID 167); details: S. cerevisiae bub3 mutant strain, active compounds read high
Outline: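 Mutant yeast screening strain plus compound; vehicle-treated cultures serve as the 0% inhibition reference.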

[12] = NCI Yeast Anticancer Drug Screen. Data for the wt2 strain (AID 169); details: S. cerevisiae wt2 strain growth inhibition, active compounds read high
Outline: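 Treated yeast vs. vehicle-treated yeast: growth inhibition determined.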

[13] = NCI Yeast Anticancer Drug Screen. Data for the mlh1 strain (AID 171);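 also: 0% = growth of vehicle-treated control cultures of the same strain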; details: S. cerevisiae mlh1 strain growth inhibition, active compounds read high
Outline: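 A yeast strain with a defined genetic lesion serves as the test organism. Cultures receive compound or vehicle, and growth is measured.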

[14] = NCI Yeast Anticancer Drug Screen. Data for the sgs1 strain (AID 173);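 also: 0% = growth of vehicle-only control cultures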; details: S. cerevisiae sgs1 mutant, active compounds read high
Outline: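 A genetically defined yeast mutant is incubated with the test compound, and its growth is compared to that of the same strain given vehicle.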

[15] = NCI Yeast Anticancer Drug Screen. Data for the mlh1 rad18 strain (AID 175); details: S. cerevisiae mlh1 rad18 strain growth inhibition, active compounds read high
Outline: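 Steps: expose repair-defective yeast to compound; measure growth; express inhibition against vehicle-treated controls.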

[16] = NCI Yeast Anticancer Drug Screen. Data for the rad18 strain (AID 177); details: S. cerevisiae rad18 mutant growth inhibition, active compounds read high
Outline: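 Measured value is growth inhibition of a yeast strain bearing a DNA repair alteration, referenced to vehicle-treated cells.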

[17] = at 5.0 µM (retest, dose inferred, filed as 0.5)
[18] = at 50.0 µM (retest, dose inferred, filed as 5.0)

COc1ccc(C(=O)/C=C\c2ccc(Cl)c(Cl)c2)cc1
growth inhibition ([1]; at 1.2 µM): 16% | growth inhibition ([1]; at 3.7 µM): 15% | growth inhibition ([1]; at 11.0 µM): 19% | growth inhibition ([1]; at 33.0 µM): 34% | growth inhibition ([1]; at 100.0 µM): 56% | growth inhibition ([2]; at 1.2 µM): 26% | growth inhibition ([2]; at 3.7 µM): 26% | growth inhibition ([2]; at 11.0 µM): 29% | growth inhibition ([2]; at 33.0 µM): 43% | growth inhibition ([2]; at 100.0 µM): 81% (active) | growth inhibition ([3]; at 1.2 µM): 12% | growth inhibition ([3]; at 3.7 µM): 10% | growth inhibition ([3]; at 11.0 µM): 16% | growth inhibition ([3]; at 33.0 µM): 31% | growth inhibition ([3]; at 100.0 µM): 24% | growth inhibition ([4]; at 1.2 µM): 7% | growth inhibition ([4]; at 3.7 µM): -38% | growth inhibition ([4]; at 11.0 µM): -4% | growth inhibition ([4]; at 33.0 µM): 25% | growth inhibition ([4]; at 100.0 µM): 70% (active) | growth inhibition ([5]; at 1.2 µM): 4% | growth inhibition ([5]; at 3.7 µM): 7% | growth inhibition [5, 17]: 53% | growth inhibition ([5]; at 11.0 µM): 6% | growth inhibition ([5]; at 33.0 µM): 34% | growth inhibition [5, 18]: 68% | growth inhibition ([5]; at 50.0 µM): 69.5% | growth inhibition ([5]; at 100.0 µM): 71% (active) | growth inhibition ([6]; at 1.2 µM): -7% | growth inhibition ([6]; at 3.7 µM): 0% | growth inhibition [6, 17]: 47% | growth inhibition ([6]; at 11.0 µM): 7% | growth inhibition ([6]; at 33.0 µM): 23% | growth inhibition [6, 18]: 58% | growth inhibition ([6]; at 50.0 µM): 59.6% | growth inhibition ([6]; at 100.0 µM): 68% | growth inhibition ([7]; at 1.2 µM): -19% | growth inhibition ([7]; at 3.7 µM): -20% | growth inhibition ([7]; at 11.0 µM): -30% | growth inhibition ([7]; at 33.0 µM): -17% | growth inhibition ([7]; at 100.0 µM): 42% | growth inhibition [8, 17]: -18% | growth inhibition [8, 18]: 80% (active) | growth inhibition ([8]; at 50.0 µM): 70.8% (active) | growth inhibition ([9]; at 1.2 µM): 12% | growth inhibition ([9]; at 3.7 µM): 10% | growth inhibition ([9]; at 11.0 µM): 8% | growth inhibition ([9]; at 33.0 µM): 22% | growth inhibition ([9]; at 100.0 µM): 69% | growth inhibition [10, 17]: 18% | growth inhibition [10, 18]: 77% (active) | growth inhibition ([10]; at 50.0 µM): 57.6% | growth inhibition ([11]; at 1.2 µM): 0% | growth inhibition ([11]; at 3.7 µM): 2% | growth inhibition [11, 17]: 12% | growth inhibition ([11]; at 11.0 µM): -3% | growth inhibition ([11]; at 33.0 µM): 29% | growth inhibition [11, 18]: 80% (active) | growth inhibition ([11]; at 50.0 µM): 74.6% (active) | growth inhibition ([11]; at 100.0 µM): 67% | growth inhibition ([12]; at 1.2 µM): 15% | growth inhibition ([12]; at 3.7 µM): 0% | growth inhibition ([12]; at 11.0 µM): 12% | growth inhibition ([12]; at 33.0 µM): 37% | growth inhibition ([12]; at 100.0 µM): 76% (active) | growth inhibition ([13]; at 1.2 µM): 11% | growth inhibition ([13]; at 3.7 µM): 12% | growth inhibition ([13]; at 11.0 µM): -11% | growth inhibition ([13]; at 33.0 µM): 15% | growth inhibition ([13]; at 100.0 µM): 64% | growth inhibition ([14]; at 1.2 µM): 10% | growth inhibition ([14]; at 3.7 µM): 5% | growth inhibition ([14]; at 11.0 µM): 11% | growth inhibition ([14]; at 33.0 µM): 44% | growth inhibition ([14]; at 100.0 µM): 67% | growth inhibition [15, 17]: 39% | growth inhibition [15, 18]: 72% (active) | growth inhibition ([15]; at 50.0 µM): 63.5% | growth inhibition ([16]; at 1.2 µM): -17% | growth inhibition ([16]; at 3.7 µM): -35% | growth inhibition ([16]; at 11.0 µM): -44% | growth inhibition ([16]; at 33.0 µM): -6% | growth inhibition ([16]; at 100.0 µM): 52%

O=C1CCC(Cc2ccccc2)CN1 (stereo not drawn)
growth inhibition ([1]; at 1.2 µM): -1% | growth inhibition ([1]; at 3.7 µM): -1% | growth inhibition ([1]; at 11.0 µM): -2% | growth inhibition ([1]; at 33.0 µM): -3% | growth inhibition ([1]; at 100.0 µM): 0% | growth inhibition ([2]; at 1.2 µM): -3% | growth inhibition ([2]; at 3.7 µM): -2% | growth inhibition ([2]; at 11.0 µM): 1% | growth inhibition ([2]; at 33.0 µM): -2% | growth inhibition ([2]; at 100.0 µM): -1% | growth inhibition ([3]; at 1.2 µM): -1% | growth inhibition ([3]; at 3.7 µM): 0% | growth inhibition ([3]; at 11.0 µM): 12% | growth inhibition ([3]; at 33.0 µM): 25% | growth inhibition ([3]; at 100.0 µM): 42% | growth inhibition ([4]; at 1.2 µM): -1% | growth inhibition ([4]; at 3.7 µM): -5% | growth inhibition ([4]; at 11.0 µM): -1% | growth inhibition ([4]; at 33.0 µM): 68% | growth inhibition ([4]; at 100.0 µM): 93% (active) | growth inhibition ([5]; at 1.2 µM): -1% | growth inhibition ([5]; at 3.7 µM): -2% | growth inhibition [5, 17]: 10% | growth inhibition ([5]; at 11.0 µM): -2% | growth inhibition ([5]; at 33.0 µM): -3% | growth inhibition [5, 18]: 7% | growth inhibition ([5]; at 50.0 µM): 7.1% | growth inhibition ([5]; at 100.0 µM): -1% | growth inhibition ([6]; at 1.2 µM): -1% | growth inhibition ([6]; at 3.7 µM): -1%
